BoNT-F LC inh = BoNT/F light chain protease inhibitors, primary screen, biochemical, flow cytometry, MLPCN library; Multiplex microsphere protease cleavage assay; inhibition, % at 10 µM; actives 0.22% (n = 360,000); AID 588497, 2011; in the data active means inhibition above about 35%, passing the limit was not always enough; inconclusive means no clear call, values can overlap the other calls; further: plate controls were buffer without enzyme for full effect and enzyme alone for no effect
Anthrax LF prot = Bacillus anthracis LF protease inhibitors, primary screen, biochemical, multiplex microsphere, MLPCN library. actives 0.12% (n = 360,000). multiplex microsphere protease cleavage assay. Lethal factor (Bacillus anthracis), P15917. AID 588501, 2011. inhibition, % at 10 µM; further: plate controls were buffer without enzyme for full effect and enzyme alone for no effect
Bead autofluor = flagged as autofluorescent in microsphere protease counterscreen; actives 3.1% (n = 360,000); AID 624483; fluorescence intensity (concentration not given with the values); compound autofluorescence counterscreen, microsphere flow cytometry; active compounds read high; in the data active means fluorescence intensity above about 16000; inconclusive means no clear call, values can overlap the other calls
BoNT-A LC inh2 = BoNT/A light chain protease inhibitors, primary screen, biochemical, flow cytometry, MLPCN library. Botulinum neurotoxin type A light chain protease (Clostridium botulinum A str. ATCC 3502). multiplex microsphere protease substrate cleavage. inhibition, % at 10 µM. actives 0.17% (n = 360,000). AID 588499, 2011; further: plate controls were buffer without enzyme for full effect and enzyme alone for no effect
GDH-TPI inh = GDH-TPI coupling enzyme inhibitors, primary screen, artefact control for M. tuberculosis FBA inhibitor project, biochemical, absorbance, full deck. GDH-TPI coupled enzyme counterscreen, NADH absorbance. inhibition, % at 4.8 µM. actives 1.2% (n = 360,000); in the data active means inhibition above about 30%;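 further: 0% = DMSO wells and 100% = wells lacking the enzyme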
Mtb FBA inh = Mtb FBA enzyme inhibitors, primary screen, biochemical, fluorescence, strain H37Rv; Fructose-bisphosphate aldolase (Mycobacterium tuberculosis (strain ATCC 25618 / H37Rv)), …; purified M. tuberculosis FBA, fluorescence read-out; inhibition, % at 1 µM; actives 2.3% (n = 360,000); AID 588726, 2011; in the data active means inhibition above about 27%;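 further: 0% = vehicle and 100% = reference inhibitor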
Target sequence (P9WQA3 whole entry, looked up): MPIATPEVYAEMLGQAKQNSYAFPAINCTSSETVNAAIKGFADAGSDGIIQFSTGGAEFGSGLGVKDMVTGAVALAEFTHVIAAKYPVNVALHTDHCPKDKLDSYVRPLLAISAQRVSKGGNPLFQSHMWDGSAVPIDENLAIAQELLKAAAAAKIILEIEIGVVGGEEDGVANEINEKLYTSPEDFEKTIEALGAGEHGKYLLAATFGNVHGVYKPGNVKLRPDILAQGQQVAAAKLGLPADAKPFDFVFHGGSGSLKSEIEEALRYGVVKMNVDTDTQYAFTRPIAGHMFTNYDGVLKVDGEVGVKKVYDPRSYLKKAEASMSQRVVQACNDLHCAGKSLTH
* = called active by the depositor; ? = inconclusive; . = no result shown; + = active, no number. Hits are enriched below; roughly 6.7% of the tested compounds scored in any of these assays. Unless noted, no stated cut-off is given here; in the data, active means inhibition above about 30%; inconclusive means no clear call, values can overlap the other calls; inactive means below that.

SMILES	BoNT-F LC inh	Anthrax LF prot	Bead autofluor	BoNT-A LC inh2	GDH-TPI inh	Mtb FBA inh
O=C(Nc1ccc(F)cc1F)c1ccc(-n2cncn2)nc1	0	-4	21818*	?	11	0
O=C(Nc1ccc(Cl)cc1)N[C@@H]1c2c(ccc3ccccc23)OC[C@@H]1CO	-2	-3	23698*	-3	2	3
N=c1n(CCN2CCCCC2)c2ccccc2n1CC(O)COc1ccccc1 (stereo not drawn)	0	1	2663	0	1	-2
CCN(/N=C/c1ccc(Cl)cc1)c1cc(=O)n(C)c(=O)[nH]1	-2	-2	3440	-1	51*	0
COc1ccccc1-c1noc(-c2ccccc2C(=O)Nc2cccnc2)n1	2	2	22521*	2	5	5
Cc1cc(C)n(-c2ccccc2[N+](=O)[O-])n1	2	4	3572	0	2	3
Cc1nc2n(n1)CC(O)CS2 (stereo not drawn)	-6	-1	23205*	-3	12	-1
CNc1oc(-c2cccs2)nc1S(=O)(=O)c1ccccc1	-3	-7	4337	-1	9	-1
COc1ccc(CC(=O)N2CCN(C)CC2)cc1	-2	-2	16186*	0	12	2
COC(=O)C1(CO)NC(c2ccc(C)cc2)C2C(=O)N(c3ccccc3)C(=O)C21 (stereo not drawn)	-4	-11	3945	-4	-3	2
CC(C)Cn1c(N)c(C(=O)CSc2n[nH]c(N)n2)c(=O)n(C)c1=O	-3	-3	3532	0	-8	-4
COc1ccc(C2/C(=C(/O)c3ccccc3)C(=O)C(=O)N2c2ccccn2)cc1OC (stereo not drawn)	6	3	4551	1	5	-2
CCOC(=O)C1(CCOc2ccccc2)CCN(Cc2ccc(F)c(OC)c2)CC1	40*	-18	4428	0	5	2
CC(C)CCn1c(N)c(S(=O)(=O)c2cccs2)c2nc3ccccc3nc21	4	2	9997	4	12	116*
CSc1ncc(Cl)c(C(=O)Nc2nnc(SC)s2)n1	10	-2	4499	1	6	2
CC(=O)c1c(C)[nH]c(C(=O)CSc2nnc(-c3ccco3)n2Cc2ccccc2)c1C	1	0	16352*	0	9	0
CCc1ccc(-c2ccc(C(=O)O)c(C)n2)cc1	0	-2	2439	0	11	5
COc1ccc(-c2cc(=O)[nH]c3ccccc23)cc1	-1	1	3887	0	7	19
CC(=O)Nc1ccccc1NS(=O)(=O)c1ccccc1[N+](=O)[O-]	-2	0	4316	-1	2	2
O=S(=O)(NCC(c1cccnc1)N1CCN(Cc2ccccc2)CC1)c1ccc(Cl)cc1 (stereo not drawn)	-9	7	6771	0	3	-1
Cc1cc(C)n(C(=O)c2c([N+](=O)[O-])c(C)nn2C)n1	-4	-1	24146*	-4	5	3
CCOC(=O)C1(C)CCCN(C(=O)c2ccccc2F)C1 (stereo not drawn)	-1	-10	3711	0	-5	0
COc1cccc(NC(=O)Cc2nnc(SCC(=O)NC(C)c3ccccc3)n2C)c1 (stereo not drawn)	-10	-4	21780*	?	12	0
Cc1cccc(NC(=O)C2CCN(c3nccc(C)n3)CC2)c1	-4	-12	20388*	?	8	5
Cc1cc(=O)[nH]c(N/N=C/c2ccc(Cl)c([N+](=O)[O-])c2)n1	6	3	4749	-1	9	-2
SMILES	BoNT-F LC inh	Anthrax LF prot	Bead autofluor	BoNT-A LC inh2	GDH-TPI inh	Mtb FBA inh
CC1(NC(=O)c2cc(S(=O)(=O)N3CCCCC3)ccc2Cl)CCS(=O)(=O)C1 (stereo not drawn)	-1	0	24171*	-2	8	1
COc1ccc(NC(=O)CN2CCC(NC(=O)C3CCCCC3)CC2)cc1	-2	-1	23189*	0	-3	-2
CCOc1ccc(S(=O)(=O)N2CCOCC2)cc1NC(=O)C1=COCCO1	12	-3	5805	3	1	-1
CC(=O)Nc1cccc(NC(=O)CSc2nnc3ccccn23)c1	1	-11	3630	0	2	1
Cc1ccc(C)c(NC(=O)c2ccccc2NS(=O)(=O)c2cc([N+](=O)[O-])ccc2C)c1	-2	1	2530	0	5	-11
CCN(CC)C(=O)CSc1nc2cc(OC)c(OC)cc2c(=O)n1Cc1ccc(Cl)cc1	-3	-14	8510	0	-5	27*
COc1ccc(C(=O)NN2CCCCC2)cc1OC	2	2	22220*	?	8	-1
Cc1nc2c(C#N)cnn2c2c1CCN(Cc1ccccc1)N2C	0	1	4060	1	44*	7
COc1ccc(-n2cc(C(=O)O)c3ccccc3c2=O)cc1	-3	-1	16517*	-1	11	-1
COc1cccc(NC(=O)Cc2nnc(SCC(=O)NC3CCCC3)n2C)c1	8	-8	3613	0	-14	0
CCCn1c(=N)c(C(=O)NC2CCCC2)cc2c(=O)n3cccc(C)c3nc21	6	-1	2415	0	7	+
CCN(CC)C(=O)COc1ccc(S(=O)(=O)N2CCCC2)cc1	?	-11	3877	-6	-3	-3
CCOC(=O)[C@]12CCC=C1N(Cc1ccc3c(c1)OCO3)C(=O)[C@H](CC(=O)NCc1ccc(OC)c(OC)c1)C2	-8	-4	5796	0	.	.
O=P(OC1CCCCC1)(OC1CCCCC1)C(O)c1ccc(Cl)cc1Cl (stereo not drawn)	-2	-7	9572	1	-2	-1
O=C(Nc1ccccc1)C1CCN(S(=O)(=O)c2cccs2)CC1	-2	5	8563	2	5	8
CN(C)c1ccc(CNC(=O)C2(C)Cc3c(-c4ccc5c(c4)OCO5)ccnc3O2)cc1 (stereo not drawn)	2	0	3860	0	10	6
COC(=O)C1=CN(CCCN2CCCC2=O)C=C(C(=O)OC)C1c1cccs1	-23	0	4545	-2	7	21
Cc1cc2c(C)nc(-c3ccccc3)nc2o1	4	-4	3439	0	1	2
COc1nc(NCc2cccnc2)nc(OC)n1	-5	1	16316*	?	17	0
COc1ccc(/C=C/C(=O)NNc2cc(=O)n(C)c(=O)n2C)cc1OC	3	4	4779	0	34*	11
CCCCn1c(Nc2ccccc2)nc2ccccc21	-4	-2	16689*	-1	8	-2
